In PubChem BioAssay (NCI) one finds growth data, which are given here for 40 molecules.

About 83,000 compounds went through this panel and 20% of them were active in at least one assay; those are over-represented in the sample as a whole.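 Single-concentration screen, 48 h exposure, 96-well plates. Endpoint: percent growth. Below 10 = active.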 A number with no mark means an inactive call. Activity calls are given as the source filed them.

The test system of this experiment is HS 578T breast. Briefly: NCI-60 one-dose screen, 48 h (100 = growth as untreated, 0 = no growth, -100 = all killed). Particulars: 10 µM unless noted. As for the experimental part:
Growth inhibition of the HS 578T human tumor cell line is measured as a screen for anti-cancer activity. Cells are grown in 96 well plates and exposed to the test compound for 48 hours. Compounds are tested at a single concentration, which is 10^-5 M for most compounds. The reported endpoint is percent growth (GI% or GIPRCNT), where numbers from 0 - 100% represent growth inhibition, and numbers from -100% - 0 represent cell death. For example, a value of 40 represents 60% growth inhibition. A value of 0 means no net growth occurred over the course of the experiment. A value of -40 indicates 40% of cells at the beginning of the experiment died by the end of the experiment. A value of -100 means all cells are dead at the end of the experiment.
NCI-60 Human Tumor Cell Lines Screen was performed using the standard one-dose NCI protocol, which is described in more detail at https://dtp.cancer.gov/discovery_development/nci-60/default.htm.
Compounds with GIPRCNT values below 10 were considered active. Activity score was based on GIPRCNT using the following formula: […]
Score is 0 for GIPRCNT values of 100 or above, 50 for GIPRCNT values of 0, and 100 for GIPRCNT values of -100.
Consider `CN1C(=O)N[C@H]2[C@@H]3NC(=O)c4ccc(Br)n4[C@@H]3C[C@]21O`, for which the growth is -28.5% (active).
Take `CCCOC(=O)N[C@H]1CCc2c(Br)c(OC)c(OC)c(OC)c2-c2ccc(SC)c(=O)cc21`: the growth is 1.06% (active).
Turning to `COc1ccc(S(=O)(=O)Nc2c(/C=C\c3cc(OC)c(OC)c(OC)c3)ccc(OC)c2O)cc1OC`, the growth was 16.3%.
The figure for `CC(=O)c1ccc(C(=O)NCC2CCC3(CC2)OOC2(CCCCC2)OO3)cc1` is 102%; for `O=C1CN=C(c2ccc(Cl)cc2)c2sccc2N1` it is 99.6%; for `CCCCOc1ccc(C(N)Cc2ccccc2)cc1` (stereo not given) it is 91%.
As for `CC1[C@H](C)OC(=O)CC(O)CC(O)CC(O)CCC(O)C(O)C[C@]2(O)CC(O)C(C(=O)O)C(CC(OC3O[C@H](C)[C@@H](O)[C@H](N)[C@@H]3O)/C=C/C=C/C=C/C=C/CC/C=C/C=C/[C@H](C)[C@H]1O)O2` (stereo not given in full), the growth is 97%.
`COc1ccc2c(c1)c(-c1nc(-c3c[nH]c4ncccc34)cs1)cn2CCN1CCOCC1`: the growth was 37.5%.
On to `Cc1cc(N(CCCl)CCCl)ccc1C=Nc1ccc(-c2csc(Cc3ccccc3)n2)cc1`, for which the growth is 106%.
The figure for `C=CC12CCN(CC1)C(C(O)c1ccnc3ccc(OC)cc13)C2` (stereo not given) is 90.4%; for `CC(=O)O[C@H]1CC[C@@]2(C)C(=CC[C@H]3[C@@H]4C[C@@H](N5CC5)[C@H](C(C)=O)[C@@]4(C)CC[C@@H]32)C1` it is 98%.
Take `Cc1cc(N(CCCl)CCCl)ccc1C=Nc1cccnc1`: the growth is 113%.
Regarding `COc1ccc(N(CC(=O)NCCC[Te]c2ccccc2)C(=O)CNC(=O)OC(C)(C)C)cc1`, the growth is 11.7%.
`CN1CCC(O)(c2ccc(F)cc2)C(C(=O)c2ccc(F)cc2)C1` (stereo not given): the growth was 101%.
In the case of `Cc1ccc2c(C(C[N+](=O)[O-])c3cccs3)c(-c3ccccc3)[nH]c2c1` (stereo not given) it was -11.7% (active).
The figure for `CC(=O)O[C@H](C[C@H](C(C)C)N(C)C(=O)[C@@H](NC(=O)[C@H]1CCCCN1C)C(C)C)c1nc(C(=O)N[C@@H](Cc2ccccc2)C[C@H](C)C(=O)O)c(C)s1` is 21.1%; for `C[C@]12CCc3sc(-c4cccc(F)c4)nc3C1=CC[C@@H]1[C@@H]2CC[C@]2(C)C(=O)CC[C@@H]12` it is 27.4%.
Consider `COc1cccc(C=NC(Cc2cnc[nH]2)C(=O)O)c1O` (stereo not given), for which the growth is 122%.
For `CC[C@H](C)[C@H](NC(=O)C12C3C4C1C1C2C3C41NC(C)=O)C(=O)N(C)[C@H](C[C@@H](OC(C)=O)c1nc(C(=O)N[C@@H](Cc2ccccc2)C[C@H](C)C(=O)OC)cs1)C(C)C` (stereo not given in full), the growth was 18.6%.
For `CC(C)(C)C(=O)OCOP(=O)(OCOC(=O)C(C)(C)C)C1CCCN(O)C1=O` (stereo not given), the growth is -8.85% (active).
In the case of `CC[C@H](C)[C@H](NC(=O)N[C@@H](C)c1ccccc1)C(=O)N(C)[C@H](C[C@@H](OC(C)=O)c1nc(C(=O)N[C@@H](Cc2ccccc2)C[C@H](C)C(=O)OC)cs1)C(C)C` it was 0.903% (active); in that of `COC(=O)[C@]12CCC(C)(C)C[C@H]1[C@H]1C(=O)C[C@@H]3[C@@]4(C)C[C@@]5(CC(C)(C)[C@@H]4CC[C@@]3(C)[C@]1(C)CC2)OO[C@@](C)(C(F)(F)F)O5`, 99.7%; in that of `Cc1ccc(C(=O)NCCCOc2ccc(N3C(N)=NC(N)=NC3(C)C)cc2Cl)cc1S(=O)(=O)F`, 109%.
In the case of `C=CC1=C[C@@H]2[C@@H]3O[C@]4(CC[C@H](O4)[C@@H](C)C[C@@H](O)C3=O)C[C@H](O)C3=NCC[C@@]32CC1`, the growth is -29.6% (active).
Regarding `Fc1c[c-]c(-c2ccccn2)c(F)c1.[CH3-].[Pt+2].c1ccc([PH+](c2ccccc2)c2ccccn2)cc1`, the growth is -1.24% (active).
In the case of `CC12CCC3C(CCC4=CC(=O)CCC43CF)C1CCC2=O` (stereo not given) it was 128%; in that of `O=C(CC1(O)C(=O)Nc2ccccc21)c1ccc(C(=O)NCC2CCC3(CC2)OOC2(CCCCC2)OO3)cc1` (stereo not given), 91.9%.
Take `CCC(C)(C)[C@H](NC(=O)[C@H]1CCCCN1C)C(=O)N(C)[C@H](C[C@@H](OC(C)=O)c1nc(C(=O)N[C@@H](Cc2ccccc2)C[C@H](C)C(=O)O)cs1)C(C)C`: the growth is 13.3%.
For the molecule `Cc1cccc(N2CCN(C(C)C#N)CC2)c1` (stereo not given), the growth is 96.3%.
Regarding `CC(=O)OC[C@]1(C)C=C2C(=O)[C@](C)(O)C3(CC3)C(C)=C2[C@H]1O`, the growth was -21.5% (active).
Consider `CCOC(=O)CCC(NC(=O)C(Cc1ccc(N(CCCl)CCCl)cc1)NC=O)C(=O)OCC` (stereo not given), for which the growth is 51.8%.
In the case of `CC[C@H](C)[C@H](NC(=O)c1ccccn1)C(=O)N(C)[C@H](C[C@@H](OC(C)=O)c1nc(C(=O)N[C@@H](Cc2ccccc2)C[C@H](C)C(=O)OC)cs1)C(C)C` it was -1.12% (active); in that of `C[C@]12CCc3sc(-c4ccccc4O)nc3C1=CC[C@@H]1[C@@H]2CC[C@]2(C)C(=O)CC[C@@H]12`, 105%.
The figure for `O=C(O)C(O)C(O)C1[O][Sb]([c]2ccc([N+](=O)[O-])cc2)[O]C1CO` (stereo not given) is 93.8%; for `ClCCN(CCCl)c1ccc(/C=N/Nc2ncnc3nc[nH]c23)cc1` it is 151%; for `O=[As](O)(O)c1ccccc1[As](=O)(O)O` it is 114%.
For `CCOC(=O)N[C@H]1CCc2c(Br)c(OC)c(OC)c(OC)c2-c2ccc(SC)c(=O)cc21`, the growth was -1.62% (active).
Regarding `Oc1ccc2c3c1OC1[C@@H](O)CC[C@@]4(O)[C@@H](C2)N(CC2CCC2)CC[C@]314` (stereo not given in full), the growth was 105%.
On to `C[C@@]12CC=C3c4nc(Nc5cccc(O)c5)sc4CC[C@]3(C)[C@H]1CC[C@]1(C)C(=O)CC[C@@H]21`, for which the growth was 7.41% (active).
`CCOC(=O)C(Cc1ccc(N(CCCl)CCCl)cc1)NC(=O)C(CC(C)C)NC(C)=O` (stereo not given): the growth was 108%.
